This is one part of a sample in which hits are shown more often than they occur.
Shiga toxin inh: A qHTS for Small Molecule Inhibitors of Shiga Toxin; inhibition, % at 38.7 µM; Vero cells, Shiga toxin protein synthesis inhibition reporter; 9.2% of 290,000 active; AID 2315, 2010; in the data active = inhibition mostly above about 28%, no sharp cut-off; inactive = mostly below about 43%
LmPK inh: qHTS Assay for Inhibitors of Leishmania Mexicana Pyruvate Kinase (LmPK); purified LmPK, Kinase-Glo ATP luminescence, 1 h; Potency, µM (highest dose often 57.5 µM), hits mostly inhibitors; 0.37% of 290,000 active
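Screened at intermediate enzyme activity to detect both inhibitors and activators: LmPK at 0.1 nM, with a 0.5 nM enzyme column as activation reference. PEP 0.5 mM, ADP 0.1 mM; ATP detected by luminescence after 1 h.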
Tb PYK inh: qHTS of Trypanosoma Brucei Inhibitors | TbPYK enzyme, Kinase-Glo Plus ATP luminescence, 45 min | Potency, µM (titrated, usually from 76.8 µM), most hits filed as inhibitors | 0.12% of 410,000 active | AID 624173, 2012; also: nearly all actives have a fitted effect of over 50% in size
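ADP (130 uM final) triggers the TbPYK reaction after compound addition; incubation is 45 min at room temperature. Kinase-Glo Plus is then added and luminescence imaged. Normalized data are fitted to concentration-effect curves.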
Sm TGR block: qHTS Assay for the Inhibitors of Schistosoma Mansoni Peroxiredoxins; Schistosoma mansoni thioredoxin glutathione reductase (TGR), Q962Y6; purified TGR, DTNB reduction, TNB absorbance 405 nm; Potency, µM (highest dose often 114 µM), hits mostly inhibitors; 3% of 360,000 active; also: nearly all actives have a fitted effect of over 60% in size
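Kinetic colorimetric format: TGR-catalysed, NADPH-driven DTNB reduction monitored via TNB absorbance. Enzyme dispensed at 20 nM; compound exposure 15 min at room temperature before reaction start.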
FBPA Giardia inh: qHTS Assay for Inhibitors of Fructose-1,6-bisphosphate Aldolase from Giardia Lamblia; A8B2U2; Potency, µM (titrated, usually from 59.6 µM), hits mostly inhibitors; purified Giardia FBPA; 0.71% of 290,000 active; also: nearly all actives have a fitted effect of over 55% in size
Target sequence (A8B2U2 whole entry, looked up): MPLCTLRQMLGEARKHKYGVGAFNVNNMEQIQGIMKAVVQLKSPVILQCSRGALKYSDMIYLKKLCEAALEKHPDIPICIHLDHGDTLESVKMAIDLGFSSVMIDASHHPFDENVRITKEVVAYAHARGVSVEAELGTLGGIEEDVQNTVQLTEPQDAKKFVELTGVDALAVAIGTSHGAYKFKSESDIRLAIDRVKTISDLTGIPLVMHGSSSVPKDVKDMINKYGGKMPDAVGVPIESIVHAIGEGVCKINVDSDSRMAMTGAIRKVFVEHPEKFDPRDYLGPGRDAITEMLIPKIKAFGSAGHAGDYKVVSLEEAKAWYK
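Giardia FBPA (40 nM reagent) was preincubated 10 min at RT with compound (up to 57.5 uM final), then substrate plus GAPDH/TPI/NAD/arsenate coupling system with diaphorase/resazurin was added; resorufin fluorescence (525/598 nm) was read after 20 min.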
CHX counter: Cycloheximide Counterscreen for Small Molecule Inhibitors of Shiga Toxin; max response, %; AID 2314, 2010; 12% of 300,000 active; cell reporter, cycloheximide protein synthesis inhibition counterscreen; in the data active = max response mostly above about 13%, no sharp cut-off; inactive = mostly below about 14%; also: read at 38.3 µM for the half of the compounds with a filed dose
Large screens that a line does not name were inactive; ! = not confirmed by another sample. Unless noted, calls follow the shape of the dose curve; as a rule, active = well fitted curve in the direction sought with a large enough effect; inconclusive = small, poorly fitted or top-dose-only effect, or another doubt; inactive = no such curve, though single readings can be large; an effect the other way counts as inactive or inconclusive.

O/N=C/c1ccc(OCc2ccccc2)c(Br)c1	Shiga toxin inh 66, CHX counter 40
Oc1ccc(/C=N/Nc2ncnc3c2ncn3Cc2ccccc2)cc1O	FBPA Giardia inh inconclusive
CCOc1cc(C(=O)N2CCn3c4c(c5cc(C)ccc53)CCCC42)cc(OCC)c1OCC (stereo not given)	none (no result: Shiga toxin inh, LmPK inh, FBPA Giardia inh, CHX counter)
Cc1cccc(CCNC(=O)c2cccc(N3CCCC3=O)c2)c1	Shiga toxin inh 75, CHX counter 44 (no result: FBPA Giardia inh)
COCCn1c(C)cc(C(=O)COC(=O)c2ccc(Cl)c(S(N)(=O)=O)c2)c1C	none (no result: Shiga toxin inh, LmPK inh, FBPA Giardia inh, CHX counter)
CC(C)OCCCn1c(-c2ccc(Br)cc2)c[nH]c1=S	LmPK inh 13µM, Tb PYK inh inconclusive
CCC(=O)OCC(=O)C1(OC(=O)CC)C(C)CC2C3C(Cl)CC4=CC(=O)C=C[C@@]4(C)C3C(O)C[C@@]21C (stereo not given in full)	none (no result: Shiga toxin inh, LmPK inh, Tb PYK inh, Sm TGR block, CHX counter)
Brc1ccc(C2Nc3cccc4cccc(c34)N2)s1	Sm TGR block 20µM, FBPA Giardia inh inconclusive
O=C1c2ccccc2NC(c2cccc(O)c2)N1Cc1ccco1 (stereo not given)	Sm TGR block 32µM
Cc1ccc(C)c(Nc2c([N+](=O)[O-])c(=O)oc3ccccc23)c1	none
CC1(C)OC(=O)C(=NNc2ccccc2C(=O)O)C(=O)O1	none
CCCCOC(=O)c1ccc(NC(=O)c2ocnc2C)cc1	none
Cc1cc(N2CCOCC2)ccc1/C=C1\NC(=O)N(CC(=O)Nc2ccccc2C)C1=O	none
Cc1cc(C)c2c(CCl)cc(=O)oc2c1	Sm TGR block 10µM
CCOC(=O)c1sc2ccccc2c1S(=O)(=O)Nc1ccc(CC)cc1	none (no result: Shiga toxin inh, LmPK inh, FBPA Giardia inh, CHX counter)
COc1ccc(N2CCN(C(=O)c3ccc(C)c(NC(=O)c4ccco4)c3)CC2)cc1	Sm TGR block 1.8µM (no result: FBPA Giardia inh)
Cc1ccc(Nc2nc(N)nc(CSC(=S)N3CCOCC3)n2)c(C)c1	Shiga toxin inh 71.7, CHX counter 33.5
O=C(NCCc1ccc(Cl)cc1)c1ccc(CS(=O)Cc2ccccc2Cl)o1 (stereo not given)	Sm TGR block 32µM! (no result: FBPA Giardia inh)
CCOc1ccc(N(C(=O)c2snc(C(N)=O)c2N)C(C(=O)NC2CCCC2)c2ccncc2)cc1 (stereo not given)	none
CC(C)(C)NC(=O)Nc1ccc(Br)cc1	Shiga toxin inh 83.4, CHX counter 38.6
CCCc1ccc(-c2cc(C(=O)NN3CCOCC3)c3ccccc3n2)cc1	CHX counter 20 (no result: FBPA Giardia inh)
COc1cc(C)c(CN2CCN(CC(=O)Nc3ccccc3C(=O)NC3CC3)CC2)cc1OC	none (no result: Shiga toxin inh, LmPK inh, FBPA Giardia inh, CHX counter)
O/N=C/c1ccccc1OCc1ccccc1F	Shiga toxin inh 38, CHX counter 26
COc1ccc(C2NC(=S)N3C(c4ccc(OC)c(OC)c4)NC(=S)N23)cc1OC (stereo not given)	none (no result: Shiga toxin inh, LmPK inh, Sm TGR block, FBPA Giardia inh, CHX counter)
O=C(CS(=O)(=O)c1ccccc1)Nc1ccc(Cl)cn1	Shiga toxin inh 67 (no result: FBPA Giardia inh)
O=[N+]([O-])c1ccc2oc(C3CCCCC3)nc2c1	Shiga toxin inh 76, CHX counter 29
O=C(NC(=S)Nc1ccccn1)c1cncc(Br)c1	CHX counter 41
Cc1cccc(C(=O)Nc2ccc(C(=O)N/N=C/c3ccc4c(c3)OCO4)cc2)c1	none
CCc1ccccc1NC(=O)Nc1c[nH]c(=O)[nH]c1=O	none (no result: Shiga toxin inh, LmPK inh, FBPA Giardia inh, CHX counter)
Cc1ccc(CNC(=O)Cn2c3ncccc3c(=O)n2-c2ccccc2)cc1	none (no result: Shiga toxin inh, LmPK inh, FBPA Giardia inh, CHX counter)
Cc1oc(-c2ccc(Cl)cc2)nc1CS(=O)CC(=O)NC1CCCCC1 (stereo not given)	Sm TGR block 11.2µM (no result: FBPA Giardia inh)
[O-]/[N+](=C\C=C\c1ccccc1)c1ccccc1	Shiga toxin inh 133, LmPK inh inconclusive, CHX counter 50
Cc1ccc(NC(=O)C2CCN(S(=O)(=O)c3c(C)nn(C)c3C)CC2)c(Cl)c1	none
COc1ccc(C2CN=NC2C(=O)c2ccccc2)cc1 (stereo not given)	Shiga toxin inh 25.6, Sm TGR block inconclusive, CHX counter 20.5
O=C(NC1CCCCCC1)c1ccc(CS(=O)(=O)Cc2ccc(F)cc2)o1	Shiga toxin inh 40, CHX counter 22 (no result: FBPA Giardia inh)
O=C(CSc1nnnn1C1CCCC1)Nc1ccccc1F	Shiga toxin inh 31, CHX counter 13
